In PubChem BioAssay (NCI):
The panel holds about 79,000 compounds, 15% with a hit somewhere; the sample as a whole holds those more often. A number with no mark means an inactive call. Calls of active or inactive are those of the source. No stated cut-off is given here; in the data, active means growth inhibition above about 70%; inactive means the rest.

assay: NCI Yeast Anticancer Drug Screen. Data for the sgs1 mgt1 strain (AID 161);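 further: 0% = growth of cultures given vehicle only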; settings: S. cerevisiae sgs1 mgt1 strain, at 50.0 µM, active compounds read high
Method in brief: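 Percent growth inhibition was derived by comparing compound-exposed mutant yeast with vehicle-exposed cultures. The strain carries alterations in DNA damage repair.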

| SMILES | growth inhibition |
| --- | --- |
| CC1CC(C(=O)OC2OC(COC3OC(CO)C(OC4OC(C)C(O)C(O)C4O)C(O)C3O)C(O)C(O)C2O)C2CCC3(C)C(=CCC4(C)C3CCC3C(C)(CO)C(O)C(O)CC34C)C2C1C (stereo unspecified) | 72.8% (active) |
| CC1CC2(OC2C)C(=O)OC2CCN(C)C/C=C(/COC(=O)C1(C)O)C2=O (stereo unspecified) | 20.9% |
| CC(C)CCCC(C)[C@H]1CC[C@H]2[C@@H]3CC[C@H]4C[C@@H](CCC=C(c5cc(Cl)c(O)c(C(=O)O)c5)c5cc(Cl)c(O)c(C(=O)O)c5)CC[C@]4(C)[C@H]3CC[C@]12C (stereo partly specified) (tested in a mixture with another compound) | 3.45% |
| COC(=O)c1cnn2c1n[n+]([O-])c1ccccc12 | -33.1% |
| CC(C)/C(Cl)=N/OC(=O)Nc1cccc(C(F)(F)F)c1 | 85% (active) |
| COc1ccc2cc1Oc1ccc(cc1)CC1c3cc(OC)c(cc3CCN1C)Oc1c(OC)c(OC)cc3c1C(C2)N(C)CC3 (stereo unspecified) | -6.8% |
| CC(=O)c1ccc(NC(=O)/C(CC(=O)/C=C/c2ccccc2)=N/NC(N)=S)cc1 | 23.9% |
| COC(=O)C(=O)C(C(=O)C(=O)Nc1ccc(Cl)c(Cl)c1)c1nc2ccc(C(=O)c3ccccc3)cc2[nH]c1=O (stereo unspecified) | -15.1% |
| CC(C)=CCc1cc(C2COc3cc4c(c(O)c3C2=O)C=CC(C)(C)O4)c(O)cc1O (stereo unspecified) | 92% (active) |
| O=C1c2ccccc2-c2c1c1ccccc1c(=O)n2-c1cccnc1 | 26.2% |
| N=C1N=C(N)CS1 | 3.8% |
| CCCCCCCCCC(=O)CC(=O)c1c(O)cc(O)cc1O | 12.2% |
| CC12CCC(CC1)C(C)(C)O2 | -2.5% |
| COc1cc2c3cc1Oc1c(OC)c(OC)cc4c1C(Cc1ccc(O)c(c1)-c1cc(ccc1OC)CC3N(C)CC2)N(C)CC4 (stereo unspecified) | -2.15% |
| C=C1C(=O)OC2CC(C)C3(O)CCC(=O)C3(C)CC12 (stereo unspecified) | -5.2% |
| CNC(=S)c1nnsc1N | 21.6% |
| Cc1ccc(/C=N/Nc2nncc3ccccc23)s1 | 16.7% |
| COc1ccc(-c2coc3c4c(ccc3c2=O)OCO4)cc1OC | 0.45% |
| Cc1ccc(OCC2OC(n3cnc4c(Cl)nc(Cl)nc43)CC2Oc2ccc(C)cc2)cc1 (stereo unspecified) | 23.1% |

| SMILES | growth inhibition |
| --- | --- |
| NNc1[nH]c(=S)[nH]c1C(N)=O | -21.4% |
| CCOC(=O)C(=O)C(CCC(=O)c1ccc2ccccc2c1O)C(=O)OCC (stereo unspecified) | -2.9% |
| Cc1ccc(C)c(NC(=O)/C(=N\N)C(c2cnc3ccc([N+](=O)[O-])cc3n2)[N+](=O)[O-])c1 (stereo unspecified) | 6.75% |
| CC1C2(C)OC(=N)C(C#N)(C(c3cccc([N+](=O)[O-])c3)O2)C1(C#N)C#N (stereo unspecified) | -13.6% |
| Cn1c2c(c3ccccc3c1=O)C(=O)c1ccccc1-2 | 9.3% |
| C[N+](C)(CCNC(=O)c1cccc2cc3ccccc3nc12)Cc1ccc([N+](=O)[O-])s1 | -12.7% |
| CCC(=O)C(CC)c1cccc(OC)c1 (stereo unspecified) | 12.2% |
| COc1c2c(c3c(c1OC)c(=O)c1ccccc1n3C)OCO2 | 16.8% |
| CC/C(Cl)=N\OC(=O)Nc1ccc(OC)cc1 | -3.3% |
| O=C(O)CCCC(=O)Nn1c(Cc2ccc(Cl)cc2)n[nH]c1=O | 34.5% |
| CC1OC23CCCCC2C(C#N)(C#N)C1(C#N)C(=N)O3 (stereo unspecified) | -36% |
| N#CC1(C#N)C2CCCCC23OC(=N)C1(C#N)C(c1ccco1)O3 (stereo unspecified) | -29.2% |
| CNC(=S)/C(=N\Nc1nc[nH]c1C(N)=O)C(N)=S | 38.5% |
| COC(=O)C(C(=O)C(=O)NC1Nc2ccc(C)cc2S1)c1nc2ccc(Cl)cc2[nH]c1=O (stereo unspecified) | 11.5% |
| O=C(O)c1n[nH]nc1Cl | 5.35% |
| CSc1nc(Br)nc2ncn(C3CC(Oc4ccc(C)cc4)C(COc4ccc(C)cc4)O3)c12 (stereo unspecified) | 12.4% |
| CC(C)O/N=C/c1cc(NC(=S)OC(C)C)ccc1Cl | 11.1% |
| Cc1ccc(OCC2OC(n3cnc4nc(N)nc(Cl)c43)CC2Oc2ccc(C)cc2)cc1 (stereo unspecified) | 44.7% |
| COc1ccc(C)cc1NC(=S)C#N | -0.15% |

assay: NCI Yeast Anticancer Drug Screen. Data for the cln2 rad14 strain (AID 165);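 further: 0% = growth equal to vehicle treated cultures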; settings: S. cerevisiae cln2 rad14 strain, at 50.0 µM, active compounds read high
Method in brief: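 Strain: cln2 rad14 yeast, altered in cell cycle control and DNA damage repair. Read-out: growth inhibition vs vehicle.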

| SMILES | growth inhibition |
| --- | --- |
| CC1CC(C(=O)OC2OC(COC3OC(CO)C(OC4OC(C)C(O)C(O)C4O)C(O)C3O)C(O)C(O)C2O)C2CCC3(C)C(=CCC4(C)C3CCC3C(C)(CO)C(O)C(O)CC34C)C2C1C (stereo unspecified) | 26.8% |
| CC1CC2(OC2C)C(=O)OC2CCN(C)C/C=C(/COC(=O)C1(C)O)C2=O (stereo unspecified) | 4.85% |
| CC(C)CCCC(C)[C@H]1CC[C@H]2[C@@H]3CC[C@H]4C[C@@H](CCC=C(c5cc(Cl)c(O)c(C(=O)O)c5)c5cc(Cl)c(O)c(C(=O)O)c5)CC[C@]4(C)[C@H]3CC[C@]12C (stereo partly specified) (tested in a mixture with another compound) | -8.4% |
| COC(=O)c1cnn2c1n[n+]([O-])c1ccccc12 | 15.9% |
| CC(C)/C(Cl)=N/OC(=O)Nc1cccc(C(F)(F)F)c1 | 24.8% |
| COc1ccc2cc1Oc1ccc(cc1)CC1c3cc(OC)c(cc3CCN1C)Oc1c(OC)c(OC)cc3c1C(C2)N(C)CC3 (stereo unspecified) | 6.9% |
| CC(=O)c1ccc(NC(=O)/C(CC(=O)/C=C/c2ccccc2)=N/NC(N)=S)cc1 | 16.3% |
| COC(=O)C(=O)C(C(=O)C(=O)Nc1ccc(Cl)c(Cl)c1)c1nc2ccc(C(=O)c3ccccc3)cc2[nH]c1=O (stereo unspecified) | 5.95% |
| CC(C)=CCc1cc(C2COc3cc4c(c(O)c3C2=O)C=CC(C)(C)O4)c(O)cc1O (stereo unspecified) | 90.9% (active) |
| O=C1c2ccccc2-c2c1c1ccccc1c(=O)n2-c1cccnc1 | 32.3% |
| N=C1N=C(N)CS1 | 12.4% |
| CCCCCCCCCC(=O)CC(=O)c1c(O)cc(O)cc1O | 22.4% |
| CC12CCC(CC1)C(C)(C)O2 | 9.6% |
| COc1cc2c3cc1Oc1c(OC)c(OC)cc4c1C(Cc1ccc(O)c(c1)-c1cc(ccc1OC)CC3N(C)CC2)N(C)CC4 (stereo unspecified) | 0.5% |
| C=C1C(=O)OC2CC(C)C3(O)CCC(=O)C3(C)CC12 (stereo unspecified) | 4.45% |
| CNC(=S)c1nnsc1N | -2.45% |
| Cc1ccc(/C=N/Nc2nncc3ccccc23)s1 | 21.2% |
| COc1ccc(-c2coc3c4c(ccc3c2=O)OCO4)cc1OC | 7.2% |
| Cc1ccc(OCC2OC(n3cnc4c(Cl)nc(Cl)nc43)CC2Oc2ccc(C)cc2)cc1 (stereo unspecified) | 7.45% |

| SMILES | growth inhibition |
| --- | --- |
| NNc1[nH]c(=S)[nH]c1C(N)=O | -7.65% |
| CCOC(=O)C(=O)C(CCC(=O)c1ccc2ccccc2c1O)C(=O)OCC (stereo unspecified) | 4.25% |
| Cc1ccc(C)c(NC(=O)/C(=N\N)C(c2cnc3ccc([N+](=O)[O-])cc3n2)[N+](=O)[O-])c1 (stereo unspecified) | -35.2% |
| CC1C2(C)OC(=N)C(C#N)(C(c3cccc([N+](=O)[O-])c3)O2)C1(C#N)C#N (stereo unspecified) | 0.15% |
| Cn1c2c(c3ccccc3c1=O)C(=O)c1ccccc1-2 | 26.1% |
| C[N+](C)(CCNC(=O)c1cccc2cc3ccccc3nc12)Cc1ccc([N+](=O)[O-])s1 | 4.1% |
| CCC(=O)C(CC)c1cccc(OC)c1 (stereo unspecified) | 25.3% |
| COc1c2c(c3c(c1OC)c(=O)c1ccccc1n3C)OCO2 | 8.5% |
| CC/C(Cl)=N\OC(=O)Nc1ccc(OC)cc1 | 2.6% |
| O=C(O)CCCC(=O)Nn1c(Cc2ccc(Cl)cc2)n[nH]c1=O | -6.3% |
| CC1OC23CCCCC2C(C#N)(C#N)C1(C#N)C(=N)O3 (stereo unspecified) | -22.9% |
| N#CC1(C#N)C2CCCCC23OC(=N)C1(C#N)C(c1ccco1)O3 (stereo unspecified) | -17.1% |
| CNC(=S)/C(=N\Nc1nc[nH]c1C(N)=O)C(N)=S | -0.8% |
| COC(=O)C(C(=O)C(=O)NC1Nc2ccc(C)cc2S1)c1nc2ccc(Cl)cc2[nH]c1=O (stereo unspecified) | 21.1% |
| O=C(O)c1n[nH]nc1Cl | -4.2% |
| CSc1nc(Br)nc2ncn(C3CC(Oc4ccc(C)cc4)C(COc4ccc(C)cc4)O3)c12 (stereo unspecified) | 0.7% |
| CC(C)O/N=C/c1cc(NC(=S)OC(C)C)ccc1Cl | -4.8% |
| Cc1ccc(OCC2OC(n3cnc4nc(N)nc(Cl)c43)CC2Oc2ccc(C)cc2)cc1 (stereo unspecified) | 46.5% |
| COc1ccc(C)cc1NC(=S)C#N | -18.6% |
